Over roughly 4,500 sequences, “median log2 fold change of GCK-ALFA target abundance (FLAG IP / Myc IP barcode read proportion)” has its median near 0.078; the lowest 2% begin near -0.6. The entries come from a sample that favours the lowest values as a whole.
B1: GBRAP_160_4426 (protein)
chain: SAKLEKAKKLITEIVEETAEMMEGESAEERIVLVRVAEGEILLELEELGLLTDEIEAVIDETFAAIAAHIAAHPDISQEELRALLKAAEEKIKKQLEKEA
B2: GBRAP_52_6047 (protein)
chain: SEEEIRRLAREAYEAMLAGDEERARALLREIFATKDEEKLEVFLETMVELAREARPEEHDAVARLVELAEEVGREAGIPEEFLDDFEARVFAAMYEAEQR
B3: GBRAP_11_2845 (protein)
chain: KKEKLKEIAEQADKVIALLDELIAAGTDDEELWKKLEEQLKKLQELVEKYLDESEKELAKLAKEELEEAKADPANAEQHLNNAKAFVSTLQGLVLLEIEE
B4: GBRAP_125_3027 (protein)
chain: SMEETAANLAKIARALGFSEGDVAELVANALAHGIKGAMIALALALGDEELADLLERLTEEEVARVVAEAAAEIEANPDLTPEEVKALLLELARRAVAES
B5: GBRAP_35_5514 (protein)
chain: STDDTIAEMLESYIEDLTLAVPELDPETLHTLTLGAAEMARELIEDNKNNKEIVKRIKESLERLLEALEARGLDDPLLREAAERVREVIEYAEEVLKEIE
B6: GBRAP_150_3890 (protein)
chain: SLEELLTIADTALDILELDIESGGKTIDQTLKVVQALVDEAKNFSPELQKLAEEALKKVEEAKKLKEEGGDQKEIDKLLKEAKKKLEELIKLLEKKIKEK
B7: GBRAP_83_6961 (protein)
chain: MIVVAASERPESIRSSIEAAIDLHKNEGKEVEIELFVTRENAPAALEGLKKAIDAGVEAEITLVTREEDREAAEALAAELKAYAAAKGRNTTVTVEVLPA
B8: GBRAP_184_5320 (protein)
chain: KVIHKVIEVETEEEAIEKLEEVKKEAKETGEKYLVVVEIKNATEKKIEAIAEKIKEMKEEGLPIEVIVELLDEVDEELTDFAVEKMEEAGAKVVISLKDE
B9: GBRAP_160_4155 (protein)
chain: SEELKKLIKEIKELADEAIKMMEGETPEQAKTIARVTLGDILLLVEENPAVSEEAEDKIGAIADATEATLKANPDLTVEEVKALVKEARDKVVAILEEEA
B10: GBRAP_160_4153 (protein)
chain: SEEIEKLIKEINEIADEAIKMMEGETPEQAKTIARVALGEMLLLVEENEAVSEETEDKIGEVVDATEATLKANPNLTVEEVKALLNEARDKIVKILKEES
B11: GBRAP_128_3366 (protein)
chain: LDEALLAEIRALVERMITSSVEETAALTREIVARIGTLSLAEQEAAVEIILAALPKLTKEKLEVVADTIRAAAPELDPETQRLLAEVEVEALNLAEELEE
B12: GBRAP_53_6391 (protein)
chain: GEERLEELIEELNRLIEELKTADPETAIKLAREAVELLLELAELGLPEEELVELVRRFAEAARPKPELEPVLVELAKRLAALGREEAAAEVAEALVEELE
B13: GBRAP_35_5625 (protein)
chain: NTNKEIAEATVAVMEDTLLAVDEVPAETFIDTAIKVAKAGIEVAKELKDDKENAKKILEAVKELLEAALKKAEETGAPEEKIKELKELLKEVEELEKKLK
B14: GBRAP_43_5791 (protein)
chain: MEEIVEGALDFARTALETPEITDETKARIVVDAVDFAADEGLLTEEELEELLRLLAESVSLEVAERALEEILKRLKELGAPQSLIDVVEKALEEVKKRRA
B15: GBRAP_160_3991 (protein)
chain: SEEIEKLKEEFKKLFDEMLELAEGESPEERLAVVRVMMGEVILLAEESGVVSDEAEEEIAKIMDELVATVEANPDMSMEELKALVEEALKKIFEVIDKYS
B16: GBRAP_52_5980 (protein)
chain: AEAEARALAEELLALMLAGDREGARALIREIVATKSEAFLELVFAALAELARTATPEERDAIVELALLLEDEALEGGFDEAVVDAGVARVAAAAVAAAAA
B17: GBRAP_14_3765 (protein)
chain: MEEVEKIIDETGKEIAALLAELVPEKAEEFKEAIDEVRKETIARIKETGDALAAAEEGERRLAERIAEITADLPEERRAEALAVVRVLFGQAILEIDEAL
B18: GBRAP_184_5033 (protein)
chain: KVLEKEIKAKNKEELEEKLKKLAEEVKGSKADLIVLLDIENPTKEKVKLAIEGLGAIKKAGYVSSVTIGFENELSEELTDVALETADKEGVKVVLPISDE
B19: GBRAP_42_5723 (protein)
chain: MYLVNLEVVVATREELERAIAIWRERNARYRKEKGIIIRLTIAAPEEAAELAAEAEAESAELAKEADKELDWVVVAASADEVGDAIDIAVDLALEERKEE

Target: GABARAP, O95166
Sequence (O95166 whole entry, the tested form may be a part): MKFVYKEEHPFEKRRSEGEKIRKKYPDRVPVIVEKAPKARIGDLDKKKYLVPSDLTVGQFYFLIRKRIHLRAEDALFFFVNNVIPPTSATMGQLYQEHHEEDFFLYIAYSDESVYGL
Assay: median log2 fold change of GCK-ALFA target abundance (FLAG IP / Myc IP barcode read proportion) (log2 ratio); each designed protein is fused to an ALFA-tag nanobody in HEK293 cells to bring the named protein to FLAG-tagged glucokinase (GCK); Myc marks an untargeted standard; higher = target protein stabilised (more abundant)
Conditions: target protein: 3xFLAG-MCP-GCK-ALFA reporter; HEK293 landing pad (RPLP)
How it was run: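 Sequencing of reverse-transcribed, amplified circular RNA barcodes from anti-FLAG and anti-Myc immunoprecipitates provided the readout for an ALFA-nanobody-fused binder library recombined into HEK293 landing-pad cells. Those cells were induced with 2 μg mL^−1 doxycycline, transfected with a plasmid expressing a FLAG-tagged target and a Myc-tagged standard, and lysed after 48 h. Target abundance is the per-binder median log2 ratio of FLAG to Myc barcode read proportions. Only barcodes at a proportion of ≥10^−7 in both replicates and binders with ≥3 barcodes per replicate were kept, with a 10^−6 pseudocount added before the two replicates were pooled.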

Binder	median log2 fold change
B1	-0.243
B2	0.204
B3	0.0872
B4	0.134
B5	-0.908
B6	0.232
B7	0.189
B8	0.193
B9	-0.546
B10	-0.642
B11	0.309
B12	0.2
B13	-0.0947
B14	-0.0499
B15	-0.567
B16	-0.762
B17	0.0613
B18	-0.000909
B19	0.104
